Reference: PubChem BioAssay (NCATS)
Inconclusive results are not listed. Activity calls are given as the source filed them. Unless noted, calls follow the shape of the dose curve; as a rule, active = well fitted cell-killing curve with a large enough effect; inconclusive = small, poorly fitted or top-dose-only effect; inactive = flat fitted curve, though single readings scatter.

Key:
[1] = Cell Viability - LYMP2-025 (AID 976); also: series mostly up to about 92 µM
Summary of the method: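 CellTiter-Glo luminescence (cellular ATP) after 24 h compound exposure at 37 C; LYMP2-025 human lymphoblastoid cells, 2500/well, complete medium. Tetraoctylammonium bromide positive control. AC50 by Hill equation fit of qHTS concentration-response.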

[2] = Cell Viability - LYMP2-002 (AID 977); also: series mostly up to about 92 µM
Summary of the method: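 Human lymphoblastoid cells, 2500/well, complete medium; 5 h 37 C settle; compound 24 h 37 C; CellTiter-Glo, 30 min RT; luminescence. Decrease in ATP = cytotoxicity; AC50 via Hill equation.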

[3] = Cell Viability - LYMP2-006 (AID 978);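 also: series mostly up to about 92 µM; cells exposed to compound for 24 hours; nearly all actives have a fitted effect of over 60% in size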
Summary of the method: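 qHTS, 1536-well; 2500 cells/well, 5 hr 37 C; cpd 24 hr 37 C; CellTiter-Glo 30 min RT; luminescence. Tetraoctylammonium bromide pos. ctrl. AC50 via Hill eqn.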

[4] = Cell Viability - LYMP2-007 (AID 979);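 also: cells exposed to compound for 24 h before reading; nearly all actives have a fitted effect of over 60% in size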
Summary of the method: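 qHTS cytotoxicity: 2500 cells/well, 5 hr 37 C settle, compound 24 hr 37 C, CellTiter-Glo 30 min RT, luminescence. Decrease in ATP = toxicity. AC50 by standard Hill equation; tetraoctylammonium bromide positive control.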

[5] = Cell Viability - LYMP2-008 (AID 980); also: nearly all actives have a fitted effect of over 60% in size
Summary of the method: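 Luminescent ATP read-out (CellTiter-Glo, 30 min RT) after 24 hr compound exposure at 37 C of human lymphoblastoid cells in complete medium. Decrease in ATP taken as cytotoxicity; AC50 derived by standard Hill fit of qHTS concentration-response data.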

[6] = Cell Viability - LYMP2-010 (AID 981);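 also: cells exposed to compound for 24 hours at 37 °C; nearly all actives have a fitted effect of over 55% in size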
Summary of the method: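 qHTS cytotoxicity, 1536-well: 2500 cells/well, 5 hr settle, 24 hr compound at 37 C, CellTiter-Glo 30 min RT, luminescence read. Decrease in ATP = toxicity; AC50 via standard Hill equation. Positive control tetraoctylammonium bromide.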

[7] = Cell Viability - LYMP2-014 (AID 983); also: series mostly up to about 92 µM; nearly all actives have a fitted effect of over 50% in size
Summary of the method: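 2500 cells/well, 5 hr 37 C; cpd 24 hr 37 C, complete medium; CellTiter-Glo 30 min RT, luminescence; ATP loss = toxicity; AC50 via Hill eqn; tetraoctylammonium bromide positive control.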

[8] = Cell Viability - LYMP2-016 (AID 984);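 also: cells exposed to compound for 24 hours at 37 °C; nearly all actives have a fitted effect of over 55% in size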
Summary of the method: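 qHTS, 1536-well: 2500 LYMP2-016 cells/well, 5 hr 37 C, compound added, 24 hr 37 C, CellTiter-Glo 30 min RT, luminescence. Tetraoctylammonium bromide positive control. AC50 via Hill fit.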

[9] = Cell Viability - LYMP2-018 (AID 985); also: nearly all actives have a fitted effect of over 50% in size
Summary of the method: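 2500 cells/well; 5 hr 37 C; cmpd 24 hr 37 C, complete medium; CellTiter-Glo 30 min RT; luminescence. Tetraoctylammonium bromide positive control. AC50 via Hill fit.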

[10] = Cell Viability - LYMP2-020 (AID 986); also: series mostly up to about 92 µM; nearly all actives have a fitted effect of over 55% in size
Summary of the method: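 qHTS, 2500 cells/well; 5 hr then 24 hr compound exposure, 37 C; CellTiter-Glo luminescence after 30 min RT; ATP decrease taken as cytotoxicity; AC50 via Hill equation; tetraoctylammonium bromide positive control.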

[11] = Cell Viability - LYMP2-022 (AID 987); also: nearly all actives have a fitted effect of over 55% in size
Summary of the method: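 Luminescent ATP read-out (CellTiter-Glo, 30 min, RT) after 24 hr, 37 C compound exposure of 2500 human lymphoblastoid cells/well in complete medium. Cytotoxicity taken as concentration-dependent ATP loss; AC50 from standard Hill equation.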

[12] = Cell Viability - LYMP2-024 (AID 988); also: nearly all actives have a fitted effect of over 60% in size
Summary of the method: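 ATP-based luminescence (CellTiter-Glo, 30 min RT) after 24 h compound exposure at 37 C of 2500 lymphoblastoid cells/well; decrease in ATP taken as cytotoxicity. qHTS concentration-response fitted to standard Hill equation for AC50.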

[13] = Cell Viability - LYMP2-026 (AID 989); also: nearly all actives have a fitted effect of over 50% in size
Summary of the method: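 qHTS cytotoxicity: 2500 cells/well, 5 hr 37 C, compound 24 hr 37 C, CellTiter-Glo 30 min RT, luminescence. Tetraoctylammonium bromide positive control. AC50 via standard Hill fit.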

[14] = Cell Viability - LYMP1-002 - Assay at 24 hr (AID 993)
Summary of the method: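 CellTiter-Glo luminescence (intracellular ATP) after 24 h compound exposure, 37 C, in LYMP1-002 human lymphoblastoid cells; decreased ATP taken as cytotoxicity. AC50 from standard Hill fit of concentration-response curves.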

[15] = Cell Viability - LYMP1-002 - Assay at 40 hr (AID 994); also: nearly all actives have a fitted effect of over 60% in size
Summary of the method: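 qHTS cytotoxicity; 2500 cells/well, 5 hr 37 C settle, compound 40 hr 37 C. CellTiter-Glo, 30 min RT, luminescence (ATP). Concentration-response, Hill fit → AC50. Pos. ctrl tetraoctylammonium bromide.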

[16] = qHTS Assay for Identification of Small Molecule Inducers of Hypoxia Response (AID 2120; active = well fitted curve in the direction sought with a large enough effect in the signal ratio, with a control signal flat, not every such curve was filed as active; the % refers to the signal ratio)
Summary of the method: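 Read-out: CCF4 FRET emission ratio 460nm/530nm (excitation 405nm), converted to %Activity, with AC50 fitted across a compound titration. ME-180 cells carried an HRE-driven beta-lactamase reporter; compound exposure 17 h, 37 degrees C.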

[17] = target: Estrogen receptor (Homo sapiens) (UniProt P03372); assay: qHTS assay for small molecule antagonists of estrogen receptor alpha signaling (AID 588513; active = well fitted curve in the direction sought with a large enough effect in the signal ratio, with a control signal flat, not every such curve was filed as active; the % refers to the signal ratio)
Chain of Estrogen receptor (Homo sapiens) (P03372 whole entry, looked up): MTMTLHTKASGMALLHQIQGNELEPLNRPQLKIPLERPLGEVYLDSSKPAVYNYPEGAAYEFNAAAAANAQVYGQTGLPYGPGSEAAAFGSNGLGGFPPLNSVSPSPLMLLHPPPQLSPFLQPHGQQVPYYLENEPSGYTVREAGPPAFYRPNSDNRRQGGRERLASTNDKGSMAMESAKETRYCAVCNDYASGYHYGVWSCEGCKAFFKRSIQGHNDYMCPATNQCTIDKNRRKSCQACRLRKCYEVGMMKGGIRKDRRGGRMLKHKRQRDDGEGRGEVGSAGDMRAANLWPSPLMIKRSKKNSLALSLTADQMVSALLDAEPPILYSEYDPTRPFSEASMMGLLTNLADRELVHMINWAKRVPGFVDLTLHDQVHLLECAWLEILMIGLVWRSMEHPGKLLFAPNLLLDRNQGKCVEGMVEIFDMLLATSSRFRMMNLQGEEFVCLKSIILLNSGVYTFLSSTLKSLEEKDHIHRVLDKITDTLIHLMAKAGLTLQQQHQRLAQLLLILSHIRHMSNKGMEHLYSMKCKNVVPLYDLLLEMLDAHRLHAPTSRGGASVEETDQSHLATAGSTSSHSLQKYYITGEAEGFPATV
Summary of the method: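 Beta-lactamase reporter, antagonist mode, HEK 293 GripTite cells; 0.5nM E2 stimulus, 18 h, 37 C; CCF4 dye 2 h RT; fluorescence. IC50 and efficacy from Hill fits, normalized to E2 and DMSO.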

[18] = target: Estrogen receptor (Homo sapiens) (UniProt P03372); assay: qHTS assay for small molecule agonists of estrogen receptor alpha signaling (AID 588514; calls by dose curve; also: nearly all actives have a fitted effect of over 70% in size)
Summary of the method: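 Read-out: CCF4 fluorescence from a beta-lactamase reporter in ER-alpha-UAS-bla HEK 293 cells after 18 hrs of compound exposure at 37 C. Normalized to 20 nM 17-beta-estradiol (100%) and DMSO (0%).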

[19] = Cell Viability - LYMP2-012 (AID 982)

Measured: Potency

O=[N+]([O-])c1cccc(C(F)(F)F)c1
not listed: [19]
inactive: all other assays above

Cc1ccc(Cl)cc1
not listed: [5]
inactive: all other assays above

CN(C)CCCNCCCN
not listed: [5] | [6] | [8] | [19]
inactive: all other assays above

Oc1c(Cl)ccc(Cl)c1Cl
not listed: [5] | [6]
inactive: all other assays above

Cc1ccc2oc(=O)ccc2c1
not listed: [6]
inactive: all other assays above

COC(=O)CC#N
not listed: [5]
inactive: all other assays above

COc1ccc(N)c(C)c1
not listed: [5] | [7] | [8]
inactive: all other assays above

Cc1cc(C)c(N)cc1C
not listed: [19]
inactive: all other assays above

Nc1cccc(C(F)(F)F)c1
not listed: [5] | [7]
inactive: all other assays above

CNc1ccc([N+](=O)[O-])cc1
not listed: [5] | [8] | [9] | [13]
inactive: all other assays above

CCNc1cc(O)ccc1C
not listed: [4]
inactive: all other assays above

NC(=O)/N=N/C(N)=O
not listed: [6] | [7] | [12]
inactive: all other assays above

CC(C)=C1CCC(C)CC1=O (centres undefined)
not listed: [7]
inactive: all other assays above

Cc1ccc(S(=O)(=O)NC2CCCCC2)cc1
not listed: [13] | [14] | [19]
inactive: all other assays above

O=C1OC(=O)c2cc([N+](=O)[O-])ccc21
not listed: [5] | [6] | [9]
inactive: all other assays above

CCCCC(C=O)CC (centres undefined)
not listed: [5] | [8]
inactive: all other assays above

Cc1cc([N+](=O)[O-])ccc1N
not listed: [7] | [9] | [13]
inactive: all other assays above

Cc1ccc(C)c(N)c1
not listed: [4] | [14]
inactive: all other assays above
